target: Calmodulin-1 (Homo sapiens) (UniProt P0DP23); assay: CALM1 binders on microarrays, EGTA buffer, profiling panel, biochemical, small-molecule microarray, Cy5-labelled CALM1 (AID 1111); details: Cy5-CALM1 binding fluorescence, higher = more signal;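 further: labelled calmodulin applied in Tris saline Tween buffer holding calcium plus EGTA and DTT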

| Structure (SMILES) | composite z-score |
| --- | --- |
| O=C1C[C@@H](O)[C@@H](O)[C@@H]2[C@@H]3C(=O)N(c4ccc(F)cc4F)C(=O)[C@@H]3CC[C@H]12 | -0.134 |
| Cc1cc(C)c(-c2cc([C@H](C)ON=C[C@@H](C)[C@H](OCc3ccccc3)C(C)C)on2)c(C)c1 | -0.27 |
| CCN1C(=O)[C@H]2[C@H]3[C@H](O)[C@H](O)CC(=NOCC=C(C)CCC=C(C)C)[C@@H]3CC[C@H]2C1=O | -1.09 |
| CC(CCC(=O)OC[C@H]1O[C@H](C#Cc2ccccc2)C=C[C@@H]1Oc1ccc(C)cc1)=NOC[C@@H](C)[C@H](OCc1ccccc1)C(C)C | -1.24 |
| CCOC(=O)CCN1C(=O)[C@H]2[C@H]3[C@H](O)[C@H](O)CC(=NO[C@@H]4O[C@H](CO)[C@@H](O)[C@H](O)[C@H]4O)[C@H]3CC[C@H]2C1=O | 0.112 |
| CC1(C)O[C@H]2OC([C@H](O)CON3C(=O)c4ccccc4C3=O)[C@H](O)[C@H]2O1 (stereo not given in full) | -0.494 |
| CC(CCN1CCc2nc(-c3ccccc3)c(-c3ccccc3)cc2C1)=NO[C@H](C)c1cn([C@H](CO)Cc2ccccc2)nn1 | 0.0521 |
| CON=C(C)CCN1CCCc2nc(C)c(C)cc21 | -0.209 |
| CC(=O)OC[C@H]1O[C@@H](ON=C(C)CCC(=O)OC[C@H]2O[C@H](C#Cc3ccccc3)C=C[C@@H]2Oc2ccc(C)cc2)[C@H](OC(C)=O)[C@@H](OC(C)=O)[C@@H]1OC(C)=O | 0.49 |
| CCN1C(=O)[C@H]2[C@H]3[C@H](O)[C@H](O)CC(=NO[C@H](C)c4cn([C@H](CO)Cc5ccccc5)nn4)[C@@H]3CC[C@H]2C1=O | 0.782 |
| CC(=O)OC[C@H]1O[C@@H](ON=C(C)C)[C@H](OC(C)=O)[C@@H](OC(C)=O)[C@@H]1OC(C)=O | -0.862 |
| CC(C)CON=C1C[C@@H](O)[C@@H](O)[C@@H]2[C@@H]3C(=O)N(c4ccc(F)cc4F)C(=O)[C@@H]3CC[C@@H]12 | 0.0012 |
| C=C(C)C(=O)OC[C@H]1CN2[C@@H](CC[C@@H](C)[C@@H]2c2ccc(Br)cc2)C(=O)O1 | -0.562 |
| CC(CCN1CCCc2nc(C)c(C)cc21)=NOC[C@@H](O)COCc1ccco1 | 0.264 |
| O=C1C=C[C@@H](O)[C@@H]2[C@@H]3C(=O)N(Cc4ccc5c(c4)OCO5)C(=O)[C@@H]3CC[C@@H]12 | -0.112 |
| CC(C)(C)N1C(=O)[C@H]2[C@H]3[C@H](O)[C@H](O)CC(=NOC[C@@H](O)COCc4ccco4)[C@@H]3CC[C@H]2C1=O | -0.235 |
| C=CC[C@@H]1C=CC(ON=C(C)C)[C@@H](CO)O1 (stereo not given in full) | -0.253 |
| CCC1=NOC(CCC2CC(OC(=O)NCc3cccc4c3OCO4)CC3(CCCC(COC(=O)NCCc4ccc(Cl)cc4)O3)O2)C1 (stereo not given) | -0.257 |
| C#CCCCON=C1C[C@@H](O)[C@@H](O)[C@@H]2[C@@H]3C(=O)N(C4CCCCC4)C(=O)[C@@H]3CC[C@@H]12 | -0.346 |
| CC(=O)OC[C@H]1O[C@H](CC=NOC[C@@H](O)COCc2ccco2)C=C[C@@H]1OC(C)=O | -1.18 |
| CC(C)=NOC(C)CN1CCCc2nc(C)c(C)cc21 (stereo not given) | -0.291 |
| CCOC(=O)[C@H](Cc1ccccc1)NC(=O)CCC1CC(OC(=O)NCc2cccc3ccccc23)CC2(CCCC(COC(=O)NCC3CCCCC3)O2)O1 (stereo not given in full) | 0.297 |
| O=C1C[C@H](c2ccccc2)[C@H](c2ccc(Br)cc2)O1 | -0.649 |
| COC(=O)[C@H](C)NC(=O)CCC1CC(OC(=O)NCCc2ccc(F)cc2)CC2(CCCC(COC(=O)NCC3CCCCC3)O2)O1 (stereo not given in full) | 0.71 |
| CN1CCc2nc(-c3ccccc3)c(-c3ccccc3)cc2C1 | -0.174 |
| CC#CCOCCC=C1c2ccccc2[C@@H](OC)[C@@H]1C | -1.06 |
| C#CCCCON=C1C[C@@H](O)[C@@H](O)[C@@H]2[C@@H]3C(=O)N(C[C@@H]4CCCO4)C(=O)[C@@H]3CC[C@H]12 | 0.256 |
| O=C1[C@H]2[C@H]3[C@H](O)[C@H](O)CC(=NO[C@@H]4O[C@H](CO)[C@@H](O)[C@H](O)[C@H]4O)[C@H]3CC[C@H]2C(=O)N1c1ccc(F)cc1F | -0.466 |
| CCCNC(=O)OC[C@H]1O[C@H](CCON=C2C[C@@H](O)[C@@H](O)[C@@H]3[C@@H]4C(=O)N(CC)C(=O)[C@@H]4CC[C@@H]23)C=C[C@@H]1Oc1ccc(OC)cc1 | 0.0716 |
| CC(C)=CCCC(C)=CCON=C1C[C@@H](O)[C@@H](O)[C@@H]2[C@@H]3C(=O)N(c4cccc(Oc5ccccc5)c4)C(=O)[C@@H]3CC[C@H]12 | 0.322 |

Source: PubChem BioAssay
